Screens from PubChem BioAssay.
An excerpt weighted towards active compounds, which were near 8.3% of everything screened.
MCF10A rerep – induces DNA re-replication in MCF 10a normal breast cells; Potency, µM (titrated, usually from 46.1 µM), for inactives: at the top dose activity, positive = re-replication, actives largely listed as activators; MCF 10A DNA re-replication, Hoechst nuclear intensity, 48 h; 350,000 compounds, 2.9% hits; AID 624296; further: potency means the concentration at half of the fitted maximal effect; % of control where 0% means no effect; nearly all actives have a fitted effect of over 50% in size
SW480 rerep – induces DNA re-replication in SW480 colon adenocarcinoma cells; AID 624297; 340,000 compounds, 1.8% hits; SW480 DNA re-replication, Hoechst DNA content imaging, 48 h; Potency, µM (series often up to 46.1 µM), inactives show at the top dose re-replication activation, usual class: activators; further: potency means the concentration at half of the fitted maximal effect; % of control where 0% means no effect; nearly all actives have a fitted effect of over 55% in size
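Cells (250 per well) received 23 nL compound or DMSO by pin tool and were kept 48 hr at 37 C, 5% CO2. Nuclei were then stained with Hoechst for 40 min and scanned for DNA content.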
Gal4-VP16 FLuc – Gal4-VP16 reporter inhibition counter-screen; Drosophila S2 Gal4-VP16 UAS-luciferase, luminescence, 20 h; Potency, µM (top dose mostly 53.6 µM), for inactives: at the top dose activity, negative = inhibition, most hits filed as inhibitors; 310,000 compounds, 3.5% hits; AID 2546;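 further: Gal4-VP16 expression switched on by copper sulfate through the metallothionein promoter; potency means the concentration at half of the fitted maximal effect; on the % scale 0 is the no-effect control and ±100 the full control effect; nearly all actives have a fitted effect of over 50% in size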
BCR signal inh – blocks chronic active B-cell receptor signaling; ABC-DLBCL IkBa-CBG/CBR reporter, luminescence ratio, 4 h; Potency, µM (top dose mostly 46.1 µM), without a hit: top-dose activity change, negative = inhibition, most hits filed as inhibitors; 340,000 compounds, 0.05% hits; AID 493014; active means well fitted inhibition curve with a large enough effect in the signal ratio, with a control signal flat, not every such curve was filed as active; inconclusive means small, poorly fitted or top-dose-only effect, or effect the other way, or a change in a side signal; the % refers to the signal ratio;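 further: potency means the concentration at half of the fitted maximal effect; plate controls were basal doxycycline-induced cells for no effect and cells given 10 µM MG132 for full effect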
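Concentration-response series (up to 46 uM) were applied to TMD8 dual-reporter cells for 4 h at 37C with doxycycline. Green/red ratio, after filter-overlap correction, defined %Activity; red signal alone was normalised to basal cells and zero luminescence.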
RORgamma inh – blocks mouse ROR gamma transcriptional activity; P51450; Drosophila S2 Gal4-RORgamma UAS-luciferase reporter, 20 h; Potency, µM (highest dose often 53.6 µM), for the others: at the highest dose activity change, negative = inhibition, most hits filed as inhibitors; 310,000 compounds, 5.4% hits; AID 2551; further: potency means the concentration at half of the fitted maximal effect; on the % scale 0 is the no-effect control and ±100 the full control effect; nearly all actives have a fitted effect of over 60% in size
Target sequence (P51450 whole entry, looked up, the tested form may be a part): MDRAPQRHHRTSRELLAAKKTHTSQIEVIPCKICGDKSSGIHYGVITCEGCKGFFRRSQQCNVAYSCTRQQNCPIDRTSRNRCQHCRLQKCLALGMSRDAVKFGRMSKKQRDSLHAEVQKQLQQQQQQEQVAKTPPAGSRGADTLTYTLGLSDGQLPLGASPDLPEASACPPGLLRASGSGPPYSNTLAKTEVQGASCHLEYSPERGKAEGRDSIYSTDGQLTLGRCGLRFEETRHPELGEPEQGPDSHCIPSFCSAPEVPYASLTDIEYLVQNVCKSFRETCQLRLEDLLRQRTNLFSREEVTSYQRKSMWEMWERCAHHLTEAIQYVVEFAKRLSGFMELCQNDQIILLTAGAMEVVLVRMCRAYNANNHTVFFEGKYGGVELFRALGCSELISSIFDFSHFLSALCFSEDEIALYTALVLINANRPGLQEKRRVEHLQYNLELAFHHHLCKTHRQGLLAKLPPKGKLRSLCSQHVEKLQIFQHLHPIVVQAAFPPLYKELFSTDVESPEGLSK
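Schneider cells (Drosophila), stable Gal4 DBD–ROR gamma + UAS-luc; 1 hr cmpd preincubation; Cu2+ induction 700 uM final; 20 hr ambient; luminescence.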
Giardia killer – kills Giardia lamblia. Giardia lamblia trophozoite viability. activity change, % at 7.66 µM, hits read low. 340,000 compounds, 0.15% hits; in the data active means activity change below about -80%; inconclusive means between about -30% and that limit;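 further: parasites exposed to compound for two days anaerobically before the ATP read; on the % scale 0 is the no-effect control and ±100 the full control effect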
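Giardia lamblia trophozoites (100 cells/well) were incubated with compounds for 48 h at 37 deg C under anaerobic conditions. Viability was read as ATP content by one-step luminescence after 15-30 min at room temperature.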
* = called active by the depositor; [ ] = dose if it differs, or a comment. Unless noted, the call rests on the fitted dose curve; in most records, active means well fitted curve in the direction sought with a large enough effect; inconclusive means small, poorly fitted or top-dose-only effect, or another doubt; inactive means no such curve, though single readings can be large; an effect the other way counts as inactive or inconclusive.

What do the screens show for `COc1ccccc1CNC(=O)[C@H](C)NC(=O)C1CCN(C(=O)[C@H](CCSC)NC(=O)OC(C)(C)C)CC1`?
MCF10A rerep: 7%; SW480 rerep: -16%; Gal4-VP16 FLuc: 0%; BCR signal inh: inconclusive; RORgamma inh: -8%; Giardia killer: inconclusive

How did COc1ccc(-c2nnc(NC(=O)c3ccc(S(=O)(=O)N4CCc5ccccc5C4)cc3)o2)cc1 do in these assays?
MCF10A rerep: -4%; SW480 rerep: inconclusive; Gal4-VP16 FLuc: 0.25µM*; BCR signal inh: -1%; RORgamma inh: 0.13µM*; Giardia killer: -5

Results for O=C(Cn1ncc(Cl)c(Cl)c1=O)NCC1CCCCC1 ?
MCF10A rerep: 5.8µM*; SW480 rerep: inconclusive; Gal4-VP16 FLuc: inconclusive; BCR signal inh: inconclusive; RORgamma inh: inconclusive; Giardia killer: -9

Results for Cc1ccc(-c2nc3cnccn3c2Nc2ccc3c(c2)OCO3)cc1 ?
MCF10A rerep: 9%; SW480 rerep: -1%; Gal4-VP16 FLuc: 0%; BCR signal inh: inconclusive; RORgamma inh: 42%; Giardia killer: 11

What do the screens show for `COc1ccccc1N1CCN(C(=O)CCC(=O)Nc2nnc(C(C)C)s2)CC1`?
MCF10A rerep: 12%; SW480 rerep: 2%; Gal4-VP16 FLuc: -3%; BCR signal inh: -4%; RORgamma inh: -1%; Giardia killer: -29

How did Cc1ccc(NC(=O)CS(=O)CC(=O)N(CC(=O)NC(C)(C)C)c2cccc(C)c2C)cc1 (stereo not drawn) do in these assays?
MCF10A rerep: 0%; SW480 rerep: -9%; Gal4-VP16 FLuc: -4%; BCR signal inh: -1%; RORgamma inh: 24%; Giardia killer: -11

What do the screens show for `CCCCCCC1(C)NC(=O)N(C(C)C(=O)Nc2ccc(N3CCOCC3)cc2)C1=O` (stereo not drawn)?
MCF10A rerep: -2%; SW480 rerep: 3%; BCR signal inh: 4%; Giardia killer: 6

Results for CCCCCC(=O)NC(=S)Nc1cccc(C(C)=O)c1 ?
MCF10A rerep: 8%; SW480 rerep: -5%; Gal4-VP16 FLuc: inconclusive; BCR signal inh: 2%; RORgamma inh: 2.8µM*; Giardia killer: -2

How did Cc1cccc(C(=O)NNC(=O)c2c(O)c3ccccc3n(C)c2=O)c1 do in these assays?
MCF10A rerep: inconclusive; SW480 rerep: -21%; Gal4-VP16 FLuc: -32%; BCR signal inh: inconclusive; RORgamma inh: -26%; Giardia killer: 7

Results for CC1CCN(S(=O)(=O)c2cccc(C(=O)N(C)C3(C)CCS(=O)(=O)C3)c2)CC1 (stereo not drawn) ?
MCF10A rerep: 7%; SW480 rerep: 11%; Gal4-VP16 FLuc: -2%; BCR signal inh: 4%; RORgamma inh: 2%; Giardia killer: -27

Results for Cc1nn2c(NC(C)C)c3c(nc2c1-c1ccccc1)CCC3 ?
MCF10A rerep: inconclusive; SW480 rerep: -6%; Gal4-VP16 FLuc: 10%; BCR signal inh: inconclusive; RORgamma inh: 3.5µM*; Giardia killer: -14

How did FC(F)(F)c1ccccc1NC(=S)NN=C1CCCCCC1 do in these assays?
MCF10A rerep: inconclusive; SW480 rerep: 12µM*; Gal4-VP16 FLuc: inconclusive; BCR signal inh: inconclusive; RORgamma inh: 4.5µM*; Giardia killer: 7

What do the screens show for `COC(=O)CSc1[nH]c2ccccc2c1[N+](=O)[O-]`?
MCF10A rerep: 15µM*; SW480 rerep: -3%; Gal4-VP16 FLuc: -6%; BCR signal inh: -24%; RORgamma inh: 7%; Giardia killer: 4

Results for O=C(Cc1ccc([N+](=O)[O-])cc1)N1N=C(C2CC2)CC1(O)C(F)(F)F (stereo not drawn) ?
MCF10A rerep: inconclusive; SW480 rerep: -6%; Gal4-VP16 FLuc: inconclusive; BCR signal inh: inconclusive; RORgamma inh: 16µM*; Giardia killer: 10

Results for Cc1cc(C)nc(SCC2COc3ccccc3O2)n1 (stereo not drawn) ?
MCF10A rerep: -1%; SW480 rerep: -10%; Gal4-VP16 FLuc: 3%; BCR signal inh: 6%; RORgamma inh: inconclusive; Giardia killer: -6

How did O=C(Nc1ncccc1O)c1cccc(S(=O)(=O)N2CCCc3ccccc32)c1 do in these assays?
MCF10A rerep: 5%; SW480 rerep: -4%; BCR signal inh: 0%; Giardia killer: -2
